# Measurements from PubChem BioAssay.
# Active and inactive are the calls of the source. How the calls were made is not given here.
# System: Aerobactin synthetase IucA (Klebsiella pneumoniae hvKP1)
# Assay: Biochemical IucA enzyme inhibition primary screen of the Spectrum library (AID 1346200);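 further: 100% = wells without compound and 0% = wells lacking enzyme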
# Details: malachite green pyrophosphate, A620, at 8 µM, active compounds read low
row,SMILES,activity remaining
1,C/C=C(/C)C(=O)O[C@H]1CC[C@@]2(C)[C@@H]3CC[C@H]4[C@]5(O)C[C@H](O)[C@@]6(O)[C@@H](CN7C[C@@H](C)CC[C@H]7[C@@]6(C)O)[C@]5(O)C[C@@]42OC13O,103% (inactive)
2,C[C@@H]1CC[C@@]2(OC1)O[C@H]1CC3C4CC[C@H]5C[C@@H](O)CC[C@]5(C)C4CC[C@]3(C)[C@H]1[C@@H]2C (stereo not given in full),101% (inactive)
3,Nc1ccc(S(N)(=O)=O)cc1,116% (inactive)
4,CCOC(=O)c1c(C)cc(OC)cc1O,110% (inactive)
5,CC1(C)C(=O)C=C[C@@]2(C)C1CC(=O)[C@@]1(C)C3=CC(=O)O[C@@H](c4ccoc4)[C@]3(C)CCC12 (stereo not given in full),107% (inactive)
6,CN1CCC(=C2c3ccccc3Sc3ccccc32)CC1,119% (inactive)
7,CNC[C@@H](O)c1ccc(O)c(O)c1,115% (inactive)
8,C[C@@H]1O[C@@H](OC[C@H]2OC(Oc3c(-c4ccc(OCCO)c(OCCO)c4)oc4cc(OCCO)cc(O)c4c3=O)[C@H](O)[C@@H](O)[C@@H]2O)[C@H](O)[C@H](O)[C@H]1O (stereo not given in full),121% (inactive)
9,CC(=O)Oc1cccc(O)c1,114% (inactive)
10,COC(=O)C[C@H]1C2(C)CC34OC5(C)O[C@@]6([C@H](OC)C(OC(=O)C(C)C)[C@]7(C)C(/C(=C(/OC)C(C)C)C(=O)O[C@H]7c7ccoc7)[C@@]6(O5)[C@H](OC)[C@@]3(OC)C2OC(C)=O)[C@]14C (stereo not given in full),119% (inactive)
11,CCn1cc(C(=O)O)c(=O)c2cc(F)c(N3CCNCC3)cc21,115% (inactive)
12,O=c1cc(-c2ccccc2)oc2cccc(O)c12,99.1% (inactive)
13,CCN(CCCc1ccccc1)CCCc1ccccc1,109% (inactive)
14,COc1cc(OC)c2c(=O)c(OC)c(-c3ccc(OC)c(OC)c3)oc2c1,120% (inactive)
15,CC1(C)C[C@@H]2C(=O)CC[C@H]3O[C@]3(C)CC[C@H]21,110% (inactive)
16,Cc1cc(=O)oc2cc(O)c(O)cc12,118% (inactive)
17,COc1ccc(-c2oc3cc(O[C@H]4O[C@H](CO)[C@@H](O)[C@H](O)[C@H]4O)c(OC)c(O)c3c(=O)c2OC)cc1O,77.6% (inactive)
18,CC(C)C[C@@H](NC(=O)OCC1c2ccccc2-c2ccccc21)C(=O)O,119% (inactive)
19,OC1=Cc2c(O)cc(O)cc2OC1(O)c1ccc(O)c(O)c1 (stereo not given),81.3% (inactive)
20,Cc1[nH]c(C)c(Cl)c(=O)c1Cl,121% (inactive)

row,SMILES,activity remaining
1,O=c1oc2cc(O)ccc2s1,110% (inactive)
2,CC1CCC2(OC1)OC1CC3C4CCC5C[C@@H](O)CCC5(C)C4=CCC3(C)C1[C@@H]2C (stereo not given in full),95.7% (inactive)
3,Oc1c(Cl)cc(Cl)cc1Sc1cc(Cl)cc(Cl)c1O,118% (inactive)
4,CC(=O)OCC[C@H](C)CCC=C(C)C,104% (inactive)
5,CC12CCC3C(=CCc4cc(O)ccc43)C1CCC2=O (stereo not given),108% (inactive)
6,CN(C(=O)C(Cl)Cl)c1ccc(OC(=O)c2ccco2)cc1,96.4% (inactive)
7,CC(C)=CCc1c2c(c3occ(-c4ccc(O)cc4)c(=O)c3c1O)C=CC(C)(C)O2,99.3% (inactive)
8,CC1CCC(NC(=O)N(CCCl)N=O)CC1 (stereo not given),106% (inactive)
9,NNC(=O)c1ccncc1,106% (inactive)
10,CC(C)=CCc1c2c(c(O)c3c(=O)c(O)c(-c4ccccc4)oc13)C=CC(C)(C)O2,110% (inactive)
11,O=C1c2ccccc2C(=O)c2c(O)c(O)cc(O)c21,118% (inactive)
12,CN(C)c1ccc2nc3ccc(=[N+](C)C)cc-3sc2c1,104% (inactive)
13,O=c1ccn([C@@H]2O[C@H](COP(=O)(O)OP(=O)(O)OP(=O)(O)O)[C@@H](O)[C@H]2O)c(=O)[nH]1,98% (inactive)
14,CC(=O)O[C@H]1CC[C@]2(C)C3CC[C@@]4(C)C(CC5O[C@@]6(CCC(C)CO6)[C@@H](C)C54)C3CC[C@@H]2C1 (stereo not given in full),84.2% (inactive)
15,CC[C@]1(O)CC2CN(CCc3c([nH]c4ccccc34)[C@@](C(=O)OC)(c3cc4c(cc3OC)N(C)[C@H]3[C@@](O)(C(=O)OC)[C@H](OC(C)=O)[C@]5(CC)C=CCN6CC[C@]43[C@@H]65)C2)C1 (stereo not given in full),126% (inactive)
16,Clc1ccccc1CN1CCc2sccc2C1,109% (inactive)
17,C#C[C@]1(O)CCC2C3CCC4=Cc5oncc5C[C@]4(C)C3CC[C@@]21C (stereo not given in full),120% (inactive)
18,COc1ccc(-c2coc3cc(O)ccc3c2=O)c(OC)c1,111% (inactive)
19,CC(C(=O)O)c1ccc2c(c1)[nH]c1ccc(Cl)cc12 (stereo not given),109% (inactive)
20,COc1ccc2cc3[n+](cc2c1OC)CCc1cc2c(cc1-3)OCO2,86.3% (inactive)
